CtBP-E1A blk = qHTS Assay for Inhibitors of the CtBP/E1A Interaction; AID 651724, 2012; AlphaScreen GST-E1A/His-CtBP binding, 1536-well; active compounds read low; 340,000 tested, 0.49% active; activity change, % (test concentration not listed); in the data active means activity change below about -65%; inconclusive means mostly about -30% to -63%
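Steps: dispense buffer (Tris pH 8.0, NaCl 300 mM, TCEP 1 mM, BSA, Tween 20); add 5X protein mix (GST-E1A, His-CtBP, 125 nM each); pin 23 nL compound; 2 h at 37 °C, dark; add 5X beads (50 ug/mL); 1 h; read.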
TDP1 cell noCPT = qHTS for Inhibitors of human tyrosyl-DNA phosphodiesterase 1 (TDP1): qHTS in cells in absence of CPT. DT40 Tdp1-/- hTDP1 cells, no CPT, ATP luminescence, 48 h. Potency, µM (highest dose often 46.2 µM), most hits filed as inhibitors. 420,000 tested, 15% active. AID 686978, 2013; further: nearly all actives have a fitted effect of over 55% in size
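DT40 Tdp1-/-;hTDP1 cells, no CPT (DMSO vehicle only), 400 cells/well; compounds pin-transferred; ≥48 hr, 37 °C; CellTiter-Glo 30 min RT dark, luminescence read.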
Six1-Eya2 inh = qHTS Assay for Inhibitors of the Six1/Eya2 Interaction. 360,000 tested, 0.56% active. AlphaScreen GST-Six1/His-Eya2 binding, biochemical; active compounds read low. Homeobox protein SIX1 (Homo sapiens) + Protein phosphatase EYA2 (Homo sapiens), …. activity change, % (no concentration beside the values); in the data active means activity change below about -65%; inconclusive means mostly about -30% to -63%
Target sequence (O00167 whole entry, looked up): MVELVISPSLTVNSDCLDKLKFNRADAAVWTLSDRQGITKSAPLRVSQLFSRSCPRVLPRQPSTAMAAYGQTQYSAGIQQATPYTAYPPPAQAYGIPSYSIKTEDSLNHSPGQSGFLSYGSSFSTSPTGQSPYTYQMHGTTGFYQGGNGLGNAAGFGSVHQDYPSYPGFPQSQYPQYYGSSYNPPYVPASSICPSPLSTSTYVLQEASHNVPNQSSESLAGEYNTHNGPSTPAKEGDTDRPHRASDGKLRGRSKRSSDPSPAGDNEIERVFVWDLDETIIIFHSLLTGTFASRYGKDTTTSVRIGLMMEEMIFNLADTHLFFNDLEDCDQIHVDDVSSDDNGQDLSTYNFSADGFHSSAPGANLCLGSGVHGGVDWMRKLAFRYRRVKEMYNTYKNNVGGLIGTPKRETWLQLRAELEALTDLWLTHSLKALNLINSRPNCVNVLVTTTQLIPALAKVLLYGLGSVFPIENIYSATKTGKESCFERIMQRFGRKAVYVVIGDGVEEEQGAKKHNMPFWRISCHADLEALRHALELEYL
Target sequence (Q15475 whole entry, looked up): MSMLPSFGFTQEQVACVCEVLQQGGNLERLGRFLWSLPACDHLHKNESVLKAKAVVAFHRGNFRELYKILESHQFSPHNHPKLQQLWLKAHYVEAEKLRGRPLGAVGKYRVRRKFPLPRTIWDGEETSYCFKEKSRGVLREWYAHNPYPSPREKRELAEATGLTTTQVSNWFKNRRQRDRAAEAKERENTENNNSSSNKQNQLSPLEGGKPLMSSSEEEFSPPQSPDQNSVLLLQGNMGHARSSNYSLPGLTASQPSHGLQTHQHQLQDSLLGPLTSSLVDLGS
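Compounds are tested against tagged Six1 and Eya2 proteins bridged by glutathione donor and nickel acceptor beads; after a one-hour incubation at 37 °C without light, AlphaScreen emission is recorded.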
IL-1B inflam inh = qHTS for Inhibitors of Inflammasome Signaling: IL-1-beta AlphaLISA Primary Screen. THP-1 LPS/ATP IL-1B secretion, AlphaLISA, 16 h; active compounds read low. activity change, % at 57.5 µM. 360,000 tested, 4.7% active; in the data active means activity change below about -50%; inconclusive means mostly about -30% to -49%
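Secreted IL-1B measured by AlphaLISA bead assay after 16 h compound exposure of THP-1 cells; compounds (final up to 57.5 uM) added 1 h before LPS (250 ng/mL) and ATP (1.25 mM) stimulation; lower signal means less secretion.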
TDP1 inh = qHTS Assay for Inhibitors of Tyrosyl-DNA Phosphodiesterase (TDP1) | 350,000 tested, 0.28% active | Potency, µM (doses to about 130 µM), actives largely listed as inhibitors | Tyrosyl-DNA phosphodiesterase 1 (Homo sapiens), Q9NUW8 | recombinant TDP1, AlphaScreen DNA substrate cleavage; further: nearly all actives have a fitted effect of over 40% in size
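Steps: enzyme plus compound, 15 min RT; add biotin/phosphotyrosine-FITC oligonucleotide (15 nM final), react 5 min; add donor/acceptor beads (10 ug/ml final), 10 min; read AlphaScreen. Tdp1 at 1 nM final.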
TDP1 cell CPT = qHTS for Inhibitors of human tyrosyl-DNA phosphodiesterase 1 (TDP1): qHTS in cells in presence of CPT | chicken DT40 Tdp1-/-;hTDP1 cells + 20 nM CPT, ATP luminescence, 48 h | Potency, µM (titrated, usually from 46.2 µM), most hits filed as inhibitors | 420,000 tested, 12% active | AID 686979, 2013; further: nearly all actives have a fitted effect of over 55% in size
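Chicken DT40 Tdp1-/- cells complemented with human TDP1, 400 cells/well, exposed to compounds plus 20 nM camptothecin for at least 48 h at 37 C; viability read as ATP content by CellTiter-Glo luminescence.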
A number is an active result; n = inactive; u = inconclusive; x = no result shown; [ ] = dose if it differs, or a comment. The list is not random: actives were taken first. Their share in the collection is about 18%. Unless noted, the call rests on the fitted dose curve; in most records, active means well fitted curve in the direction sought with a large enough effect; inconclusive means small, poorly fitted or top-dose-only effect, or another doubt; inactive means no such curve, though single readings can be large; an effect the other way counts as inactive or inconclusive.

SMILES	CtBP-E1A blk	TDP1 cell noCPT	Six1-Eya2 inh	IL-1B inflam inh	TDP1 inh	TDP1 cell CPT
Fc1ccccc1-c1nc(NCCCN2CCOCC2)c2ccccc2n1	n	u	n	n	n	u
Cc1ccccc1OCCN1C(=O)c2ccccc2C1=O	n	n	n	n	n	n
c1ccc(-c2cc(-c3nn4c(-c5ccco5)nnc4s3)c3ccccc3n2)cc1	u	4.5µM	u	n	n	7.1µM
O=C(Nc1nnc(CC2=CCCCC2)s1)Nc1ccccc1F	n	u	n	n	n	u
COc1cc2nc(SCC(=O)Nc3ccccc3C)n3nc(CCn4c(C)nc5ccccc54)nc3c2cc1OC	x	3.26µM	x	x	n	2.91µM
CC1=CCC2C(=O)N(C(C)c3ccccc3)C(=O)C2C1 (centres undefined)	n	n	n	n	n	n
CSc1nc(NCCN(C)C)c2sc3nc(-c4ccco4)c4c(c3c2n1)CCC4	n	11.6µM	n	-101.1	x	6.51µM
COc1ccc(CN2CCCC(C(=O)N3CCCCC3)C2)cc1OC (centres undefined)	x	n	n	n	x	n
COc1cc2c(cc1OC)C1=NC(=O)CN1C(SCc1ccccc1C)=N2	n	10µM	n	n	n	10µM
COc1cccc(NC(=O)CSc2nc3c(oc4ccccc43)c(=O)[nH]2)c1	n	23µM	n	n	n	n
CC(C)C(=O)N(Cc1ccc2c(c1)OCO2)Cc1ccccn1	n	u	n	n	n	u
Cc1nc2ccc(C(=O)Nc3ccc4nc[nH]c4c3)cc2[nH]1	n	n	n	n	x	n
COc1cccc(C(=O)N=c2sc3c(C)ccc(OC)c3n2C)c1	n	u	n	n	n	n
CCCCC/C=N/NC(=O)c1[nH]c2ccc([N+](=O)[O-])cc2c1C	n	u	n	n	n	n
O=C(c1ccncc1)N1c2ccccc2Sc2ccccc21	n	9.2µM	n	n	n	21µM
CC(Sc1n[nH]c(-c2cccs2)n1)C(=O)Nc1ccc(C(N)=O)cc1 (centres undefined)	n	n	n	n	n	n
COc1cc2c(cc1O)CCN[C@]21CS[C@@H]2c3c(OC(C)=O)c(C)c4c(c3[C@H](COC1=O)N1[C@@H]2[C@H]2c3c(cc(C)c(OC)c3O)C[C@@H]([C@@H]1O)N2C)OCO4	x	0.0043µM	x	x	x	0.0043µM
COCCNc1nc(NCc2ccccc2)nc2ccsc12	n	9.2µM	n	n	x	21µM
O=C(Nc1nc(OCCN2CCCC2=O)cnc1/C=C\c1ccccc1)c1cc2ccccc2s1	n	u	n	n	x	29µM
CCOc1cc(NS(=O)(=O)c2ccc(Cl)cc2)c(OCC)cc1NC(=O)CC(C)C	n	18µM	n	n	n	22µM
CCC(=O)N1CCCc2cc(S(=O)(=O)N3CCN(c4ccccn4)CC3)ccc21	n	20.6µM	n	n	n	u
COc1ccc([C@H]2C[C@H](n3cc(C4CC4)nn3)[C@@H](O)CN2CC2CCCCC2)cc1	n	16µM	n	n	x	u
CCOc1ccc(NS(=O)(=O)c2ccc3[nH]c(=O)oc3c2)cc1	n	n	n	n	n	n
COc1ccc(-c2cc(C(=O)N(C)CCc3ccc(OC)c(OC)c3)c3ccccc3n2)cc1	n	23.1µM	n	n	n	14.6µM
Cc1ccc2nc(N(Cc3cccnc3)C(=O)CCOc3ccccc3)sc2c1	x	u	x	x	n	u
SMILES	CtBP-E1A blk	TDP1 cell noCPT	Six1-Eya2 inh	IL-1B inflam inh	TDP1 inh	TDP1 cell CPT
CC(C)CC(NC(=O)OC(C)(C)C)c1cn([C@@H](CCCCNC(=O)OC(C)(C)C)C(=O)N2CCN(C(=O)OC(C)(C)C)CC2)nn1 (some centres undefined)	n	3.7µM	n	n	n	5.8µM
COC(=O)c1ccc(C(=O)NC2CCCc3c2cnn3-c2ccccc2F)nc1 (centres undefined)	n	2.9µM	n	n	n	5.2µM
CCOc1ccccc1N1CCN(Cc2ccco2)CC1	n	n	n	n	n	n
O=C(COc1ccc2c3c(c(=O)oc2c1)CCC3)N1CCN(c2ccc(F)cc2)CC1	n	n	n	n	n	u
COc1ccc(-c2cn(/N=C/c3ccc(Cl)cc3Cl)c(N)n2)cc1	n	u	n	-66.4	n	23.1µM
CCCCCC(=O)N1CCN(CCN=CC2=C(O)CC(c3cccs3)CC2=O)CC1 (centres undefined)	n	n	n	n	n	n
C=CCN(Cc1ccc(OC)c(OC)c1)C(=O)N1CCOCC1	n	n	n	n	x	n
CC(=Nc1ccccc1)C1=C(O)C(Cc2ccc(F)cc2)NC1=O (centres undefined)	n	1.2µM	n	n	x	1µM
Cn1ccnc1SCC(=O)c1ccc([N+](=O)[O-])cc1	n	u	n	n	n	18.4µM
S=C(NCc1cccs1)Nc1cc(Cl)cc(Cl)c1	n	u	n	-83	n	u
COc1ccc(C(C)(O)c2nc(-c3cccc(O)c3)cs2)cc1 (centres undefined)	n	23µM	n	u	x	18µM
Nc1c(C(=O)NCc2ccco2)nnn1Cc1ccccc1	n	n	n	n	n	n
COc1ccc(C2CC(c3ccccc3O)=NN2c2ccccc2)cc1 (centres undefined)	n	n	n	n	x	n
c1ccc2c(c1)[nH]c1c(NCC3CCCO3)ncnc12 (centres undefined)	n	14.6µM	n	n	n	u
CCCCCCc1cc2cc(C(=O)Nc3cccc(OC)c3)c(=O)oc2cc1O	n	3.66µM	n	n	n	2.59µM
COc1ccc(NC(=O)C2CC(c3ccc(Cl)cc3)=NO2)cc1 (centres undefined)	n	n	n	n	x	n
Cc1ccc(S(=O)(=O)n2c(CN3CCCC(C)C3)nc3ccccc32)cc1 (centres undefined)	n	n	n	-51	n	n
COc1ccc(-c2nc(CSCC(=O)NCCc3ccc(C)cc3)c(C)o2)cc1OC	x	18.4µM	x	x	n	16.4µM
CCOc1ccc(CCNC(=O)CN2C(=O)COc3ccc(S(=O)(=O)N4CCCC4)cc32)cc1	x	u	x	x	n	u
Cc1ccc(-c2nn3c(C)nnc3c3ccccc23)cc1S(=O)(=O)NC(C)(C)CO	n	u	n	n	n	u
CCOc1ccccc1NC(=O)N1CCc2c(sc(C)c2CC)C1c1ccccc1 (centres undefined)	x	15µM	x	x	n	u
COc1ccc(CCn2c(=N)c(C(=O)NC3CCCC3)cc3c(=O)n4ccccc4nc32)cc1OC	n	0.65µM	n	n	n	0.73µM
CCOc1ccc(NC(=O)Cn2cc(C(C)=O)c3ccccc32)cc1	n	u	n	n	x	u
C[C@@H](NC(=O)c1coc(=O)c(Br)c1)c1ccccc1	n	0.731µM	n	n	n	0.461µM

Compound activity from PubChem BioAssay.
